PubChem BioAssay (NCI)
About 83,000 compounds went through this panel and 20% of them were active in at least one assay; those are over-represented in the sample as a whole.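 Compound tested at a single concentration for 48 hours in 96-well plates; a percent growth value below 10 was scored as active.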 A number with no mark means an inactive call. Calls of active or inactive are those of the source.

What follows are compounds tested on RPMI-8226 leukemia (assay: NCI-60 one-dose screen, 48 h (100 = growth as untreated, 0 = no growth, -100 = all killed)). Conditions: 10 µM.

**Q.** COc1ccc(-c2c(N)c(=O)n(C)c3ccccc23)cc1 was tested. Which growth did it give?
**A.** 25.1%

**Q.** Which growth does the source give for COc1ccc2c(c1)N=C(C(=O)O)/C2=C/c1sc(Nc2ccc(O)cc2)nc1O here?
**A.** 65.7%

**Q.** CN(C)c1ccc(/C=C/c2nc3ccccc3c(=O)n2CC(=O)Nc2ccc(Cl)cc2)cc1 was tested. Which growth did it give?
**A.** 88.1%

**Q.** With COc1ccccc1C(=O)NNC(=O)CSc1nc2c(c(=O)[nH]1)CCCC2 as the compound, how does the growth read?
**A.** 98.1%

**Q.** With CN(C)c1nc(NCCNS(=O)(=O)c2ccc(C(=O)/C=C/c3ccccc3)cc2)nc(Nc2ccc(F)cc2)n1 as the compound, how does the growth read?
**A.** 18.2%

**Q.** For CN(CCO)c1oc(-c2ccccc2)nc1[P+](c1ccccc1)(c1ccccc1)c1ccccc1, which growth is on record?
**A.** 7.8% (active)

**Q.** Which growth does the source give for CCOC(=O)C1=C(N)N(c2ccccc2)C2=C(C(=O)CC(C)(C)C2)C1c1ccccc1OC (centres undefined) here?
**A.** 100%

**Q.** With CCOC(=O)C1=C(N)N(c2ccccc2)C2=C(C(=O)CC(C)(C)C2)C1c1ccc(Cl)cc1 (centres undefined) as the compound, how does the growth read?
**A.** 7.68% (active)

**Q.** For Brc1ccc(N/N=C/c2c[nH]c3ccccc23)nc1, which growth is on record?
**A.** 2.19% (active)

**Q.** Which growth does the source give for C=CCn1c(SCC(=O)Nc2ccc(C(=O)/C=C/c3ccccc3)cc2)nnc1-c1c[nH]c2ccccc12 here?
**A.** 2.87% (active)

**Q.** With C/C(=C\CSc1ccccc1C(=O)O)CCCC(C)CCCC(C)CCCC(C)C (centres undefined) as the compound, how does the growth read?
**A.** 35%

**Q.** Which growth does the source give for COc1cc2c(cc1OC)/C(=C\c1sc(Nc3ccc(O)cc3)nc1O)C(C(=O)O)=N2 here?
**A.** 16.1%

**Q.** With COc1ccc(Nc2nc(N)n(Cc3cccc(Br)c3)n2)cc1 as the compound, how does the growth read?
**A.** 8.38% (active)

**Q.** CC[C@]12C=CCN3CC[C@@]4(c5cc(C#CCNc6ccc(C)c(Nc7nccc(-c8cccnc8)n7)c6)c(OC)cc5N(C)[C@H]4[C@@](O)(C(=O)OC)[C@@H]1OC(C)=O)C32 (some centres undefined) was tested. Which growth did it give?
**A.** 38.5%
